Out of some 39,000 compounds screened, about 3,300 (8.5%) were called active. What follows is part of a selection rich in actives, with near analogues and random picks from the rest.
Tested on: HepG2
Assay: cytotoxicity call (relative viability < 0.9)
Details: 10 µM

Structure (SMILES)	cytotoxicity call
C[C@H](CO)N1C[C@H](C)[C@@H](CN(C)C(=O)C2CCCCC2)OCCCC[C@H](C)Oc2ccc(NC(=O)NC3CCCCC3)cc2C1=O	inactive
NC(C(=O)O)C(O)c1ccc(O)c(O)c1 (configuration not stated)	active
O=C(NCCN1CCOCC1)c1ccc(Cl)c(S(=O)(=O)N2CCOCC2)c1	inactive
NC1CCN(C(=O)NC2CCCCC2)CC1	inactive
CN1CCN(C(=O)C[C@H]2CC[C@H]3[C@H](COc4ccc(NC(=O)C5CCOCC5)cc4C(=O)N3C)O2)CC1	inactive
COc1ccc(NC(=O)Nc2ccc3c(c2)C(=O)N([C@@H](C)CO)C[C@@H](C)[C@@H](CN(C)Cc2ccc(C(F)(F)F)cc2)O3)cc1	active
C[C@@H]1CN([C@H](C)CO)C(=O)c2cc(C#CCc3ccccc3)cnc2O[C@@H]1CN(C)C(=O)C1CCOCC1	inactive
O=C(C[C@@H]1C[C@@H]2c3cc(NS(=O)(=O)c4ccc(F)cc4)ccc3O[C@@H]2[C@H](CO)O1)NCc1ccc(Oc2ccccc2)cc1	inactive
Cc1ccc(S(=O)(=O)Nc2ccc3c(c2)C(=O)N([C@H](C)CO)C[C@H](C)[C@@H](CN(C)C(=O)c2ccccc2)OCCCC[C@H](C)O3)cc1	inactive
Cc1cc(=O)n2ncnc2[nH]1	inactive
COc1cc([C@H]2OC[C@](O)(Cc3ccc(O[C@@H]4O[C@H](CO)[C@@H](O)[C@H](O)[C@H]4O)c(OC)c3)[C@@H]2CO)ccc1O	inactive
C[C@@H]1CN([C@H](C)CO)C(=O)CCCn2cc(nn2)CO[C@@H]1CN(C)C(=O)c1cc(-c2ccccc2)on1	inactive
Cc1noc(C)c1S(=O)(=O)Nc1ccc2c(c1)C(=O)N([C@@H](C)CO)C[C@@H](C)[C@H](CN(C)C(=O)Nc1ccc(C(F)(F)F)cc1)OCCCC[C@@H](C)O2	inactive
COCC(=O)N1C[C@H](C)[C@@H](OC)CN(C)C(=O)c2cc(NC(=O)c3cc(C)on3)ccc2OC[C@H]1C	inactive
O=C(CCCCCCC(=O)Nc1ccc([C@@H]2O[C@H](CSc3ccncc3)C[C@H](c3ccccc3)O2)cc1)NO	inactive
C[C@H](CO)N1C[C@H](C)[C@H](CN(C)Cc2ccc(Cl)c(Cl)c2)Oc2ccc(NS(=O)(=O)c3ccc(F)cc3)cc2CC1=O	inactive
COc1ccc(CN(C)C[C@@H]2OCCCC[C@H](C)Oc3ccc(NS(=O)(=O)c4ccc(F)cc4)cc3C(=O)N([C@H](C)CO)C[C@@H]2C)cc1	active
C[C@H](CO)N1C[C@H](C)[C@H](CN(C)C(=O)Nc2ccc(F)cc2)OCCCC[C@H](C)Oc2ccc(NC(=O)C3CCC3)cc2C1=O	inactive
O=c1c(O)cccc2cc(O)c(O)c(O)c12	inactive
C[C@H](CO)N1C[C@H](C)[C@H](CN(C)Cc2ccccc2)OCCCC[C@H](C)Oc2ccc(NC(=O)Nc3cccc4ccccc34)cc2C1=O	inactive
Cc1ccc(S(=O)(=O)N(C)C[C@H]2Oc3ccc(NS(=O)(=O)c4c(C)noc4C)cc3CC(=O)N([C@@H](C)CO)C[C@@H]2C)cc1	inactive
C[C@H](CO)N1C[C@H](C)[C@H](CN(C)CC2CCCCC2)Oc2c(NC(=O)Nc3ccc(F)cc3)cccc2C1=O	inactive
Cc1ccc(S(=O)(=O)N(C)C[C@H]2Oc3c(NS(=O)(=O)c4cn(C)cn4)cccc3C(=O)N([C@H](C)CO)C[C@@H]2C)cc1	inactive

Structure (SMILES)	cytotoxicity call
C[C@H](CO)N1C[C@H](C)[C@@H](CN(C)Cc2ccc(C(F)(F)F)cc2)Oc2ccc(NS(=O)(=O)c3ccc(Cl)cc3)cc2C1=O	active
C[C@H]1CN([C@@H](C)CO)C(=O)c2c(c3ccccc3n2C)-c2ccccc2CO[C@H]1CN(C)C(=O)Nc1cccc(C(F)(F)F)c1	inactive
CN1CCN(C(=O)C[C@H]2CC[C@H]3[C@@H](COC[C@H](O)CN3C(=O)C3CC3)O2)CC1	inactive
O[C@@H](CCl)CN1CC[N+]2(CC1)CC[N+]1(CCN(C[C@@H](O)CCl)CC1)CC2	inactive
Cc1noc(C)c1NC(=O)Nc1ccc2c(c1)C(=O)N([C@H](C)CO)C[C@@H](C)[C@H](CN(C)C(=O)Nc1ccc(C(F)(F)F)cc1)OCCCC[C@H](C)O2	inactive
COc1ccc(S(=O)(=O)N(C)C[C@H]2Oc3c(NC(=O)c4cnccn4)cccc3C(=O)N([C@H](C)CO)C[C@H]2C)cc1	inactive
C[S+](CC[C@H](N)C(=O)O)C[C@H]1O[C@@H](n2cnc3c(N)ncnc32)[C@H](O)[C@@H]1O (some centres not stated)	inactive
CCCN(C)C[C@H]1OCCCC[C@H](C)Oc2ccc(NS(=O)(=O)c3ccc(Cl)cc3)cc2C(=O)N([C@@H](C)CO)C[C@H]1C	inactive
C[C@@H]1CCCCO[C@@H](CN(C)C(=O)Nc2ccc(F)cc2)[C@H](C)CN([C@@H](C)CO)C(=O)c2cc(NS(=O)(=O)c3ccc(Cl)cc3)ccc2O1	inactive
COc1ccc(NC(=O)Nc2ccc3c(c2)C(=O)N([C@@H](C)CO)C[C@H](C)[C@H](CN(C)Cc2ccc(-c4ccccc4)cc2)O3)cc1	inactive
C[C@H](CO)N1C[C@H](C)[C@H](CN(C)C(=O)Nc2ccccc2)Oc2ncc(-c3cccc(C(F)(F)F)c3)cc2C1=O	inactive
CC(C)OC[C@H]1Cn2c(nc3c2c(=O)n(C)c(=O)n3C)O1	inactive
C[C@H](CO)N1C[C@H](C)[C@H](CN(C)Cc2ccc(C(=O)Nc3ccccc3N)cc2)Oc2ccc(NC(=O)Nc3ccc4c(c3)OCO4)cc2C1=O	inactive
C[C@@H]1CCCCO[C@@H](CN(C)C(=O)Nc2cccc3ccccc23)[C@@H](C)CN([C@H](C)CO)C(=O)c2cc(NC(=O)Nc3ccccc3)ccc2O1	inactive
C[C@@H]1CN([C@H](C)CO)C(=O)c2cccc(NC(=O)c3ccc(-c4nccs4)cc3)c2O[C@@H]1CN(C)Cc1ccc(C(=O)O)cc1	inactive
C[C@@H]1CN([C@@H](C)CO)C(=O)c2cc(NC(=O)CCCN(C)C)ccc2O[C@H]1CN(C)Cc1ccc(Oc2ccccc2)cc1	inactive
C[C@@H]1CCCCO[C@@H](CN(C)S(=O)(=O)c2cccs2)[C@@H](C)CN([C@@H](C)CO)C(=O)c2cc(NC(=O)Cc3ccccc3)ccc2O1	inactive
C[C@@H]1CN([C@@H](C)CO)C(=O)c2cccc(NC(=O)Nc3ccc(C(F)(F)F)cc3)c2O[C@H]1CN(C)C(=O)Nc1cccc2ccccc12	active
C[C@H](NC(=O)[C@@H](Cc1ccc2ccccc2c1)NC(=O)[C@@H](C)N)C(=O)N[C@@H](Cc1c[nH]c2ccccc12)C(=O)N[C@H](Cc1ccccc1)C(=O)N[C@@H](CCCCN)C(N)=O	inactive
C=CCC[C@@H](Cc1ccc(F)cc1)C(=O)OC[C@@H](Cc1c[nH]c2ccccc12)NC(=O)[C@@H](CC=C)CC(=O)N(CCO)Cc1ccccc1	active
CCC1OC(=O)C(C)C(OC2CC(C)(OC)C(O)C(C)O2)C(C)C(OC2OC(C)CC(N(C)C)C2O)C(C)(O)CC(C)C(=O)C(C)C(O)C1(C)O (configuration not stated)	inactive
CCOc1ccc(S(=O)(=O)[O-])c2cccnc12.[Na+]	inactive
Cc1noc(C)c1S(=O)(=O)N(C)C[C@@H]1OCCCC[C@H](C)Oc2ccc(NS(=O)(=O)c3cn(C)cn3)cc2C(=O)N([C@@H](C)CO)C[C@H]1C	inactive

Structure (SMILES)	cytotoxicity call
O=C(/C=C/c1cccc(-c2cn(CC[C@@H]3OC(=O)[C@H](Cc4ccccc4)N4CC5=CC(=O)[C@H](C6CC6)[C@H]5[C@H]34)nn2)c1)NO	inactive
CO[C@@H]1CN(C)C(=O)c2ccc(NC(=O)C3CC3)cc2OC[C@H](C)N(C(=O)Cc2ccccn2)C[C@@H]1C	inactive
COC(=O)[C@H](Cc1ccc(-n2cc(-c3cccc(/C=C/C(=O)NO)c3)nn2)cc1)N1CC2=C[C@H]([C@@H](O)Cc3ccccc3)n3c(=O)n(C)c(=O)n3[C@@H]2[C@@H](C2CC2)O1	active
NCc1nnc2n1CCCCC2	inactive
C[C@H](CO)N1C[C@H](C)[C@@H](CN(C)S(=O)(=O)c2cn(C)cn2)Oc2c(NS(=O)(=O)c3cccs3)cccc2C1=O	active
O=C(O)c1ccc(-n2nc(-c3ccccc3O)nc2-c2ccccc2O)cc1	active
COc1ccc([Si](C)(C)[C@H]2[C@H](CCO)O[C@@]3(C(=O)N(Cc4cccc(N5C(=O)c6ccccc6Oc6ccccc65)c4)c4ccccc43)[C@@H]2C)cc1	active
Cc1cccc(NC(=O)CN2C(=O)CNC2=O)c1	inactive
C[C@H](CO)N1C[C@H](C)[C@H](CN(C)C(=O)Cc2ccccn2)Oc2cc(-c3ccc(C(=O)N(C)C)cc3)ccc2S1(=O)=O	inactive
C[C@@H]1CCCCO[C@H](CN(C)CC2CCCCC2)[C@H](C)CN([C@@H](C)CO)C(=O)c2cc(NS(=O)(=O)c3cccs3)ccc2O1	active
CC(C)=CCC/C(C)=C/CC1=C(C)C(=O)c2ccccc2C1=O	inactive
C[C@H]1CN([C@@H](C)CO)S(=O)(=O)c2ccc(C#Cc3ccccc3)cc2O[C@@H]1CN(C)C(=O)CN(C)C	inactive
C[C@H]1CCCCO[C@@H](CN(C)C(=O)Nc2ccc(F)cc2)[C@@H](C)CN([C@@H](C)CO)C(=O)c2cc(NS(=O)(=O)c3ccc(Cl)cc3)ccc2O1	inactive
C[C@H]1CN([C@@H](C)CO)C(=O)c2cc(C#Cc3ccccc3F)cnc2O[C@H]1CN(C)C(=O)C1CCOCC1	inactive
CCc1ccc(NC(=O)C2CCN(S(=O)(=O)c3c(C)[nH]c(=O)[nH]c3=O)CC2)cc1	active
CC(=O)N1CC(=O)N(c2cnn(C)c2)C[C@]12CCN(C(=O)c1cnc(C)cn1)C2	inactive
COc1ccc(S(=O)(=O)N[C@H]2CC[C@@H](CCNC(=O)CN3CCOCC3)O[C@@H]2CO)cc1	inactive
C[C@H]1CCCCO[C@H](CN(C)C(=O)CCC(F)(F)F)[C@@H](C)CN([C@@H](C)CO)C(=O)c2cc(NS(=O)(=O)c3cccs3)ccc2O1	inactive
CCCCCN1CC=C[C@@]23O[C@@H]4C=CCOC(=O)[C@@H]4[C@H]2C(=O)N(CCCO)[C@@H]3C1=O	inactive
C[C@@H]1CCCCO[C@H](CN(C)Cc2ccc(C(F)(F)F)cc2)[C@@H](C)CN([C@@H](C)CO)C(=O)c2cc(NS(=O)(=O)c3ccccc3)ccc2O1	inactive
CNC(=O)C[C@H]1CC[C@H]2[C@@H](COC[C@@H](O)CN2C(=O)Nc2ccc3c(c2)OCO3)O1	inactive

— the antibiotic and cytotoxicity screens of Wong et al. (2023)
